High-throughput results as filed in PubChem.
Hits are enriched below; roughly 4% of the tested compounds scored in any of these assays.
Mtb UGM inh – Mtb UDP-galactopyranose mutase inhibition | purified UGM, fluorescence polarization probe displacement | inhibition, % at 10 µM | AID 504406 | P9WIQ1 | actives 0.06% (n = 320,000); in the data active means inhibition above about 10%, passing the limit was not always enough; inconclusive means no clear call, values can overlap the other calls
Rv3671c inh – Rv3671c (M. tuberculosis) protease inhibition. inhibition, % at 5.96 µM. actives 0.048% (n = 320,000). AID 2606; in the data active means inhibition above about 38%;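 further: extracellular domain of Rv3671c used as enzyme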
RecA splice inh – Mtb RecA intein splicing inhibition | inhibition, % (test concentration not listed) | cell-free RecA intein splicing, fluorescence | actives 0.75% (n = 290,000) | AID 2221 | P9WHJ3; in the data active means inhibition above about 30%; inconclusive means no clear call, values can overlap the other calls
FBA Mtb inh – Mtb fructose-bisphosphate aldolase inhibition; P9WQA3; purified M. tuberculosis FBA, fluorescence read-out; inhibition, % at 1 µM; actives 2.3% (n = 360,000); AID 588726
Target sequence (P9WQA3 whole entry, looked up): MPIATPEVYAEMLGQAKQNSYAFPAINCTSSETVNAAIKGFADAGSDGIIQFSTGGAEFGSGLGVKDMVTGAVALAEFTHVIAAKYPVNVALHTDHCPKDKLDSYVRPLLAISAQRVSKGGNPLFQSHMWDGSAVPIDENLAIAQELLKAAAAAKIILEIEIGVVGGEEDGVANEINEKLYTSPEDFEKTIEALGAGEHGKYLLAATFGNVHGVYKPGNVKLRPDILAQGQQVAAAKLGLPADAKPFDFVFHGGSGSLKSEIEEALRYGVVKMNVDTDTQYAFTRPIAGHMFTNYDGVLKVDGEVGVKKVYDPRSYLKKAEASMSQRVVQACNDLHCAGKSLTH
Mtb betalactam – beta-lactam sensitization of Mtb H37Rv; M. tuberculosis H37Rv growth with meropenem, percent inhibition; inhibition, % at 25 µM; actives 0.27% (n = 330,000); AID 434955; call rule not given here;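 further: growth measured after seven days incubation then overnight dye step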
GDH-TPI counter-1 – inhibits GDH-TPI coupling enzymes, artifact for Mtb FBA screen; GDH-TPI coupled enzyme counterscreen, NADH absorbance; inhibition, % at 4.8 µM; actives 1.2% (n = 360,000); in the data active means inhibition above about 30%
Mtb FBA inh conf – confirmation of M. tuberculosis fructose-bisphosphate aldolase inhibitors | shares compounds with FBA Mtb inh | purified M. tuberculosis FBA, fluorescence read-out | inhibition, % at 1 µM | actives 78% (n = 5,600) | AID 651616
GDH-TPI counter-2 – inhibits GDH-TPI coupling enzymes, flagging Mtb FBA hits | AID 652141 | shares compounds with FBA Mtb inh | inhibition, % at 1 µM | GDH-TPI coupled enzyme counterscreen, fluorescence | actives 81% (n = 5,600); in the data active means inhibition above about 10%
Numbers stand for hits. Unless noted, no stated cut-off is given here; in the data, active means inhibition above about 27%; inactive means the rest.

Cc1oc(-c2cccs2)nc1CSCC(=O)N1CCC2(CC1)OCCO2 was read as Mtb UGM inh inactive, Rv3671c inh inactive, FBA Mtb inh 27.9, Mtb betalactam inactive, GDH-TPI counter-1 inactive, Mtb FBA inh conf 164.2 and GDH-TPI counter-2 144.3.
CCCNS(=O)(=O)c1cccc(C(=O)NNC(=O)c2cc(C)oc2C)c1 was read as Mtb UGM inh inactive, Rv3671c inh inactive, RecA splice inh inactive, FBA Mtb inh inactive, Mtb betalactam inactive and GDH-TPI counter-1 inactive.
CCN(CC)Cc1c(C(=O)N/N=C/c2cccc3ccccc23)nnn1-c1nonc1N was read as Mtb UGM inh inactive, Rv3671c inh inactive, RecA splice inh inactive, FBA Mtb inh inactive, Mtb betalactam inactive and GDH-TPI counter-1 inactive.
Screening CCNC(=O)/C(C#N)=C/c1c(N2CCN(C)CC2)nc2c(C)cccn2c1=O returned Mtb UGM inh inactive, Rv3671c inh inactive, RecA splice inh inactive, FBA Mtb inh 59, Mtb betalactam inactive, GDH-TPI counter-1 inactive, Mtb FBA inh conf 96 and GDH-TPI counter-2 73.
`O=C(Cn1nnc2ccccc21)Nc1ccc(Cl)cn1` gave Mtb UGM inh inactive, Rv3671c inh inactive, RecA splice inh inactive, FBA Mtb inh inactive, Mtb betalactam inactive and GDH-TPI counter-1 inactive.
Screening FC(F)(F)c1cc(-c2cccs2)nc(-n2cc(Cl)cn2)n1 returned Mtb UGM inh inactive, Rv3671c inh inactive, RecA splice inh inactive, FBA Mtb inh 30.2, Mtb betalactam inactive, GDH-TPI counter-1 inactive, Mtb FBA inh conf 40.8 and GDH-TPI counter-2 35.2.
For COc1ccc2oc(C(=O)OCC(=O)N3CCC(C)CC3)c(C)c2c1 the results were Mtb UGM inh inactive, Rv3671c inh inactive, RecA splice inh inactive, FBA Mtb inh 44, Mtb betalactam inconclusive, GDH-TPI counter-1 inactive, Mtb FBA inh conf inactive and GDH-TPI counter-2 inactive.
For Cc1nc2c(-c3ccc(F)cc3)cnn2c2c1CCC2 the results were Mtb UGM inh inactive, Rv3671c inh inactive, RecA splice inh inactive, FBA Mtb inh inactive, Mtb betalactam inactive and GDH-TPI counter-1 inactive.
For CCCN1C(=O)c2ccccc2NC1c1ccc(OC)c(CSc2ccccn2)c1 (stereo unspecified) the results were Mtb UGM inh inactive, Rv3671c inh inactive, RecA splice inh inactive, FBA Mtb inh 56, Mtb betalactam inactive, GDH-TPI counter-1 inactive, Mtb FBA inh conf 140 and GDH-TPI counter-2 105.
Screening COC(=O)Nc1c(-c2ccccc2)nc2ccc(C)cn12 returned Mtb UGM inh inactive, Rv3671c inh inactive, RecA splice inh inactive, FBA Mtb inh 64.9, Mtb betalactam inactive, GDH-TPI counter-1 inactive, Mtb FBA inh conf 120.3 and GDH-TPI counter-2 115.9.
Cc1[nH]nc2c1-c1nc3ccccc3nc1C(C)(C)C2 was read as Mtb UGM inh inactive, Rv3671c inh inactive, RecA splice inh inactive, FBA Mtb inh 38, Mtb betalactam inactive, GDH-TPI counter-1 inactive, Mtb FBA inh conf inactive and GDH-TPI counter-2 18.
Screening CC(=O)CSc1nc(-c2ccccc2)c(-c2ccccc2)o1 returned Mtb UGM inh inactive, Rv3671c inh inactive, RecA splice inh inactive, FBA Mtb inh 50, Mtb betalactam inactive, GDH-TPI counter-1 inactive, Mtb FBA inh conf 61 and GDH-TPI counter-2 44.
Screening COc1ccccc1N1C(=O)c2ccccc2NC1c1ccc(O)cc1 (stereo unspecified) returned Mtb UGM inh inactive, Rv3671c inh inactive, RecA splice inh inactive, FBA Mtb inh 42, Mtb betalactam inactive, GDH-TPI counter-1 inactive, Mtb FBA inh conf 52 and GDH-TPI counter-2 45.
Screening COC(=O)CC(=O)CSc1nc2c(cc1C#N)CCCCC2 returned Mtb UGM inh inactive, Rv3671c inh inactive, FBA Mtb inh 39.1, Mtb betalactam inactive, GDH-TPI counter-1 inactive, Mtb FBA inh conf 140.7 and GDH-TPI counter-2 97.8.
Screening Nc1ccn(C2OC(CCl)C(O)C2O)c(=O)n1 (stereo unspecified) returned FBA Mtb inh inactive and GDH-TPI counter-1 inactive.
`CCCOc1ccc(C(=O)NC(=S)N2CCN(c3cc4c(cc3F)c(=O)c(C(=O)O)cn4CC)CC2)cc1` gave Mtb UGM inh inactive, Rv3671c inh inactive, RecA splice inh inactive, FBA Mtb inh inactive, Mtb betalactam inactive and GDH-TPI counter-1 inactive.
For CCCCn1c(N)c(N(CCOC)C(=O)c2cnc(C)cn2)c(=O)[nH]c1=O the results were Mtb UGM inh inactive, Rv3671c inh inactive, RecA splice inh inactive, FBA Mtb inh inactive, Mtb betalactam inactive and GDH-TPI counter-1 inactive.
Screening Cc1nnc(NC(=O)c2cc(-c3ccco3)nc3ccccc23)s1 returned Mtb UGM inh inactive, Rv3671c inh inactive, RecA splice inh inactive, FBA Mtb inh inactive, Mtb betalactam inactive and GDH-TPI counter-1 inactive.
For COC(=O)c1cnn(-c2ccc(Cl)cc2)c1/C=N/NC(N)=S the results were Mtb UGM inh inactive, Rv3671c inh inactive, RecA splice inh inactive, FBA Mtb inh 45, Mtb betalactam inactive, GDH-TPI counter-1 inactive, Mtb FBA inh conf 67 and GDH-TPI counter-2 35.
CN(C)c1ccc(-c2ccnc3c2CC(C)(C(=O)NCc2cccc(Cl)c2)O3)cc1 (stereo unspecified) was read as FBA Mtb inh 62, GDH-TPI counter-1 inactive, Mtb FBA inh conf 58 and GDH-TPI counter-2 39.
For C=CCn1c(=O)n(CCOC)c(=O)c2sc3ccccc3c21 the results were Mtb UGM inh inactive, Rv3671c inh inactive, RecA splice inh inactive, FBA Mtb inh 37.5, Mtb betalactam inactive, GDH-TPI counter-1 inactive, Mtb FBA inh conf 154.8 and GDH-TPI counter-2 164.3.
For O=C(O)Cc1c[nH]c2ccccc12 the results were Mtb UGM inh inactive, Rv3671c inh inactive, RecA splice inh inactive, FBA Mtb inh inactive, Mtb betalactam inactive and GDH-TPI counter-1 inactive.
Screening COC(=O)c1ccc2ccn(CC(=O)NC3CCCCC3)c2c1 returned Mtb UGM inh inactive, Rv3671c inh inactive, RecA splice inh inactive, FBA Mtb inh 71, Mtb betalactam inactive, GDH-TPI counter-1 inactive, Mtb FBA inh conf inactive and GDH-TPI counter-2 inactive.
